Tests used:
[1] = tested on: Human papillomavirus type 1a protein E7 (residues 44-93); assay: HPV1a E7 fragment binders on microarrays, primary screen, biochemical, small-molecule microarray, residues 44-93, 635 nm fluorescence (AID 1108); details: small-molecule microarray binding, fluorescence 635 nm; higher = more signal;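 also: E7 fragment applied at 1 µg/mL in TBST for 1 h at 4 C; score combines spot fluorescence with its signal to noise ratio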
[2] = modulators of HCV replicon luciferase signal, primary screen, HCV replication inhibitor project, Huh7 cells, luciferase reporter (AID 1109); details: 48 h, higher = more signal;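 also: huh7 hepatoma cells harbouring a luciferase neomycin HCV replicon reporter; luciferase luminescence as measure of HCV replicon replication; test concentration not given here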
[3] = target: Left-right determination factor 2 (Homo sapiens) (UniProt O00292); assay: LEFTY2 binders on small-molecule microarrays, primary screen, biochemical, small-molecule microarray, 635 nm fluorescence scan (AID 1110); details: LEFTY2 binding, higher = more signal
[4] = target: Calmodulin-1 (Homo sapiens) (UniProt P0DP23); assay: CALM1 binders on microarrays, EGTA buffer, profiling panel, biochemical, small-molecule microarray, Cy5-labelled CALM1 (AID 1111); details: Cy5-CALM1 binding fluorescence, higher = more signal;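 also: labelled calmodulin applied in Tris saline Tween buffer holding calcium plus EGTA and DTT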
[5] = target: Calmodulin-1 (Homo sapiens) (UniProt P0DP23); assay: calcium-bound CALM1 binders on microarrays, profiling panel, artefact control for SMM control-protein annotation, biochemical, small-molecule microarray, Cy5-labelled CALM1, plus calcium (AID 1112); details: Cy5-CALM1 binding fluorescence, higher = more signal;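 also: score merges spot fluorescence with signal to noise from triplicate slides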
[6] = small-molecule microarray binders of probe aWnt5a, primary screen, biochemical, biotinylated probe, 635/667 nm fluorescence (AID 1113); details: higher = more signal;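 also: score merges 667 nm fluorescence intensity with signal-to-noise per printed feature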
[7] = small-molecule microarray binders of probe aShh, primary screen, biochemical, biotinylated probe, 635/667 nm fluorescence (AID 1114); details: higher = more signal;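 also: probe is biotin-labelled aShh protein from a stem cell growth factor screen; measures binding of labelled protein to compounds printed on the slide; score merges feature fluorescence at 667 nm with signal-to-noise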
[8] = small-molecule microarray binders of probe aNog, primary screen, biochemical, biotinylated probe, 635/667 nm fluorescence (AID 1115); details: higher = more signal;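 also: probe is biotinylated aNog protein used at 0.15 µg/mL for 1 h at 4 C; z-score combines 667 nm fluorescence of each spot with its signal to noise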
[9] = target: Torsin-1A-interacting protein 1 (Homo sapiens) (UniProt Q5JTV8); assay: LAP1 binders from COS7 cell lysate, primary screen, small-molecule microarray, 635/667 nm fluorescence (AID 1116); details: COS7-hLAP1 lysate binding, 635 nm fluorescence, higher = more signal
[10] = target: Alpha-bungarotoxin (Bungarus multicinctus) (UniProt P60615); assay: alpha-bungarotoxin binders on microarray, profiling panel, artefact control for SMM control protein annotation, biochemical, small-molecule microarray, Alexa647 label, 635/667 nm fluorescence (AID 1117); details: alpha-BTX-A647 binding fluorescence, higher = more signal
Chain of Alpha-bungarotoxin (Bungarus multicinctus) (P60615 whole entry, looked up): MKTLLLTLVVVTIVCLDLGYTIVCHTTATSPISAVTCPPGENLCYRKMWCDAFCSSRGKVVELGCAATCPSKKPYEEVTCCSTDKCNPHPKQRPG

Chain of Torsin-1A-interacting protein 1 (Homo sapiens) (Q5JTV8 whole entry, looked up): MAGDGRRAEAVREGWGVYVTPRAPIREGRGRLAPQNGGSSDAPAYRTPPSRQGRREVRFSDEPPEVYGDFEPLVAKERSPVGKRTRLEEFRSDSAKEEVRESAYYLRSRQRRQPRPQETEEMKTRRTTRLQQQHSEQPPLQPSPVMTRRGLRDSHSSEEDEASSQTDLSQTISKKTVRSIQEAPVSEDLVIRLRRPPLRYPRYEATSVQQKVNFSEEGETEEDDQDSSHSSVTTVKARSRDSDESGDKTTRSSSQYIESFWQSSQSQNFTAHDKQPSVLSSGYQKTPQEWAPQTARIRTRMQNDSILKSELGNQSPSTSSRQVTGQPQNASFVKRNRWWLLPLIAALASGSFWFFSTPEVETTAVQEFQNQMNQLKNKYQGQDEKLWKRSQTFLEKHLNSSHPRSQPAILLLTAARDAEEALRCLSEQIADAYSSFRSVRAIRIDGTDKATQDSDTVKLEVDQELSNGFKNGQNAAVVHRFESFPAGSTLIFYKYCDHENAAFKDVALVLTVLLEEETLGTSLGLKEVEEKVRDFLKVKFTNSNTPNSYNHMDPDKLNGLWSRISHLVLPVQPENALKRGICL
Chain of Left-right determination factor 2 (Homo sapiens) (O00292 whole entry, looked up): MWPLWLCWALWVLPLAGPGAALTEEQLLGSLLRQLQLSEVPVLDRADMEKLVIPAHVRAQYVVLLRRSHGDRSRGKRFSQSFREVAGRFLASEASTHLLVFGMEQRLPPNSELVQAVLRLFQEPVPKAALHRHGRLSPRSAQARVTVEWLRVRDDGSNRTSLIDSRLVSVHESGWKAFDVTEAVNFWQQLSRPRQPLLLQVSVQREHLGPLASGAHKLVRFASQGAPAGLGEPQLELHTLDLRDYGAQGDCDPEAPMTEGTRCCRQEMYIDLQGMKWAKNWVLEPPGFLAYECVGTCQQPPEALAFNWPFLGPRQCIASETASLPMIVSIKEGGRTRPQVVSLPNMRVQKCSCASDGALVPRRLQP

| Compound | composite z-score [1] | z-score [2] | composite z-score [3] | composite z-score [4] | composite z-score [5] | composite z-score [6] | composite z-score [7] | composite z-score [8] | composite z-score [9] | composite z-score [10] |
| --- | --- | --- | --- | --- | --- | --- | --- | --- | --- | --- |
| O=C1O[C@H](c2ccccc2)[C@H](c2ccccc2)N2[C@H]1[C@@H](C(=O)N1CCN(c3ncccn3)CC1)[C@]1(C(=O)Nc3ccc(C#CC4=CCCCC4)cc31)[C@H]2c1ccccc1OCCO | 0.379 | -1.67 | 0.818 | 0.858 | -0.198 | 0.212 | 0.299 | 0.998 | 0.201 | 1.59 |
| CC(C)CNC(=O)[C@@]1(Cc2ccccc2I)c2ccccc2C(=O)N(Cc2ccccc2C(F)(F)F)[C@H]1c1ccc(CO)cc1 | 0.476 | -0.908 | -1.3 | -0.512 | -0.157 | -0.176 | 1.98 | 0.978 | 0.146 | -0.124 |
| O=C1C2C=CC(C(O)C=Cc3ccc([N+](=O)[O-])cc3)N(n3cnnc3)C2C(=O)N1Cc1ccccc1 (stereo not given) | 1.34 | -0.93 | -0.368 | 0.596 | -0.143 | 0.0633 | -0.0035 | 0.977 | 0.832 | 1.39 |
| C=CCN(Cc1ccccc1)C(=O)C(c1cccs1)N(C(=O)/C=C\C(=O)O)c1ccc(CCOCCO)cc1 (stereo not given) | -0.774 | 0.386 | -2.57 | -0.722 | 0.665 | -0.191 | -0.138 | -0.242 | -0.678 | -1.84 |
| COCCOC(=O)N1C(=O)[C@@]2(c3cc(C#CCCO)ccc31)[C@H](c1ccc(O)cc1)N1[C@H](c3ccccc3)[C@H](c3ccccc3)OC(=O)[C@H]1[C@@H]2C(=O)N1CCN(c2ncccn2)CC1 | 1.17 | -0.305 | 0.613 | 1.42 | 0.374 | 0.594 | 0.918 | 2.56 | 1.68 | 1.47 |
| O=C1NC(=O)C2C1C=CC(C(O)c1ccc(-c3ccccc3)s1)N2Nc1ccc(Cl)cc1Cl (stereo not given) | 1.29 | 1.7 | -0.114 | 1.65 | 1.03 | 0.1 | 0.213 | -0.358 | 0.712 | 1.06 |
| COC(=O)[C@@]1(Cc2ccc(OC)cc2)[C@H]2c3cc(C(=O)N4CCCC4)n(CCSCCO)c3C[C@H]2CN1C(=O)c1ccccc1 | 1.37 | -1.48 | -0.641 | 1.66 | 0.644 | 0.151 | 0.0039 | 2.04 | 1.01 | 1.22 |
| COC(=O)C(CC#Cc1ccc2c(c1)[C@]1(C(=O)N2)[C@H](c2ccccc2OCCO)N2[C@H](c3ccccc3)[C@H](c3ccccc3)OC(=O)[C@H]2[C@@H]1C(N)=O)C(=O)OC | 0.599 | -2.95 | -0.0862 | 1.33 | 0.116 | 0.349 | 0.679 | 2.29 | 1.21 | 2.45 |
| CC#CC(=O)Oc1ccc(Br)cc1C=CC(=O)OCC | 1.23 | -2.4 | -0.034 | -0.323 | -0.465 | -0.0154 | 0.42 | 0.302 | 0.286 | 0.683 |
| COc1ccc([C@H]2C[C@H]3C(I)=C[C@@H]2C(=O)[C@]32CO2)cc1 | -1.2 | -3.32 | 0.178 | -0.978 | -1.53 | -0.222 | -0.407 | -0.1 | 0.498 | 0.957 |
| C=CCN1C(=O)[C@]2(O[C@H](CCO)[C@@H]([Si](C)(C)c3ccc(OC)cc3)[C@@H]2C)c2cc(N(C=O)c3ccccc3)ccc21 | -0.823 | -5.14 | -0.155 | 0.393 | 0.217 | -0.096 | 0.0684 | 0.337 | 0.753 | 0.607 |
| O=C1O[C@@H](c2ccccc2)[C@@H](c2ccccc2)N2[C@@H](c3ccccc3OCCO)[C@]3(C(=O)Nc4ccc(C#CC5(O)CCCCCC5)cc43)[C@@H](C(=O)N3CCN(c4ncccn4)CC3)[C@H]12 | 1.38 | -2.29 | 0.409 | 0.586 | 0.671 | -0.0165 | -0.0234 | 0.118 | 1.5 | 0.894 |

— PubChem BioAssay
